Reference: PubChem BioAssay (NCI)
Compounds without any hit were thinned out: in the full panel of roughly 83,000, 20% have a hit.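 Negative percent growth values reflect cell death: -40 means 40% of the cells present at the start died, and -100 means all died.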 A number with no mark means an inactive call. Activity calls are given as the source filed them. How the source made its calls: active means growth percent below 10; inactive means the rest.

Experiments:
Test in all cases: NCI-60 one-dose screen, 48 h (100 = growth as untreated, 0 = no growth, -100 = all killed)
Conditions in all cases: 10 µM unless noted
[1] = test system: SR leukemia
[2] = test system: RPMI-8226 leukemia
[3] = test system: OVCAR-8 ovarian
[4] = test system: OVCAR-5 ovarian
[5] = test system: OVCAR-4 ovarian
[6] = test system: SK-OV-3 ovarian
[7] = test system: IGROV1 ovarian
[8] = test system: OVCAR-3 ovarian
[9] = test system: HS 578T breast
[10] = test system: NCI/ADR-RES ovarian

Row | SMILES | growth [1] | growth [2] | growth [3] | growth [4] | growth [5] | growth [6] | growth [7] | growth [8] | growth [9] | growth [10]
1 | OCCNc1nccc(N2CCN(c3ccnc4cc(Cl)ccc34)CC2)n1 | 17.4% | 89.3% | 94.6% | 102% | 77.5% | 85.2% | 55.7% | 81.1% | 92.1% | 
2 | Cc1[nH]c(-c2cc(N)ccc2Cl)c2c1C(=O)CCCC2 | 44.8% | 12.7% | 22.2% | 49.3% | 36.4% | 11.7% | 20.6% | 30.4% | 7.36% (active) | 33%
3 | COc1ccc(/C=C/c2nc3ccccc3nc2/C=C/c2ccc(OC)cc2)cc1 | 83.8% | 98.5% | 99.5% | 99.8% | 88.7% | 102% | 110% | 104% | 90.8% | 99.5%
4 | CCOc1ccc(C(C)=O)cc1NC(=O)c1cccc(-c2nnn(CC)n2)c1 | 10.2% | 22.4% | 34.2% | 66.5% | 48% | 23.8% | 52.3% | 7.08% (active) | 25.4% | 25.2%
5 | CCn1c(Cc2ccccc2Nc2c(Cl)cccc2Cl)nnc1SCC(=O)NN1C(=O)/C(=C/c2cc(OC)c(O)c(OC)c2)SC1=S | 21.4% | 47% | 60% | 55.5% | 74% | 23.2% | 42.9% | 7.37% (active) | 5.34% (active) | 88.6%
6 | COc1cc(-c2nn(-c3ccc(C)cc3)cc2C(=O)O)ccc1O | 85.3% | 90.9% | 98.9% | 113% | 109% | 94% | 94.2% | 93.4% | 103% | 
7 | Cc1cc(Nc2ccc(C)c(Cl)c2)n2nc(C(F)(F)F)nc2n1 | 60.6% | 51.6% | 30.8% | 55.4% | -62.7% (active) | -50.5% (active) | 15.1% | 15.2% | 28.7% | 
8 | COc1cc2c(cc1OC)C(Sc1ccc(SC)cc1)c1c(nc(N)c(C#N)c1N)O2 (stereo not given) | -37.4% (active) | -37.9% (active) | -90.6% (active) | -63.1% (active) | -94.8% (active) | -85.1% (active) | -68.9% (active) | -88.7% (active) | 4.87% (active) | -23.2% (active)
9 | NC(=NCCCOc1ccc(Cl)cc1)Nc1ccc(C(F)(F)F)cc1 | -23.7% (active) | -1.68% (active) | 66.3% | 48.4% | 34% | 78.1% | -20.5% (active) | 58.3% | 52.4% | 62.8%
10 | CCOc1cc2c(cc1OCC)C(c1cc(OC)c(O)cc1Cl)NCC2 (stereo not given) | 98.7% | 94% | 90.8% | 85.9% | 89.2% | 103% | 90.5% | 98.6% | 106% | 
11 | O=C1OC(c2ccccc2)C(O)=C1c1ccccc1 (stereo not given) | 109% | 96.5% | 100% | 99.2% | 121% | 115% | 111% | 102% | 110% | 
12 | CN1CCN(c2ccc(Nc3c4ccccc4nc4ccccc34)cc2)CC1 | 103% | 121% | 100% | 102% | 103% | 112% | 111% | 110% | 117% | 
13 | O=C(/C=C/c1cc(CN2CCOCC2)c(O)c2ncccc12)c1cc(CN2CCOCC2)c(O)c2ncccc12 | 8.01% (active) | 6.02% (active) | 15.2% | 28.3% | 30.3% | -21.8% (active) | 15.4% | 23.6% | 27.1% | 21.4%
14 | Cn1cc(-c2nonc2-c2c[nH]c3ccc(F)cc23)c2cccnc21 | 58.7% | 69.2% | 89.1% | 90.9% | 71.3% | 87.1% | 61.7% | 82% | 72.9% | 
15 | COc1ccc2[nH]cc(-c3noc(C(=O)c4cn(C)c5ccc(F)cc45)n3)c2c1 | 89.7% | 104% | 93.6% | 99.9% | 95.2% | 87.3% | 60.1% | 97.5% | 90.9% | 96%
16 | CCCCn1c(-c2ccc(C(=O)O/N=C(\N)c3ccc4ccccc4c3)cc2)nc(-c2ccccc2)c1-c1ccccc1 | 12.1% | 67.3% | 72.2% | 79.1% | 55.5% | 99% | -61.9% (active) | 71.7% | 57.9% | 
17 | CCN(CC)CCCCNc1c2ccc(Cl)cc2nc2ccc(OC)cc12 | -19% (active) | -33.9% (active) | 5.44% (active) | -12.2% (active) | -50.2% (active) | 7.93% (active) | 3.67% (active) | -25.8% (active) | -23.2% (active) | 4.68% (active)
18 | O=C(N/N=C/c1ccccc1O)c1ccccc1Nc1ccnc(C(F)(F)F)c1 | -13.9% (active) | -22% (active) | 14.9% | 20.6% | 22.4% | 11.4% | 1.57% (active) | 35.7% | 34.3% | 
19 | CCCCn1cnc2c(Sc3c([N+](=O)[O-])ncn3C)nc(N)nc21 | 56.1% | 52.3% | 91.4% | 97.6% | 89.9% | 101% | 89.3% | 103% | 101% | 
20 | c1ccc2[nH]c(-c3ccc(Nc4nc(N5CCCC5)nc5[nH]ncc45)cc3)nc2c1 | -31.1% (active) | -34.4% (active) | -55.1% (active) | 17.9% | 10.7% | 22.2% | 4.03% (active) | -53.1% (active) | -34% (active) | 1.12% (active)
21 | CCOC(=O)c1sc2nc(-c3cccc(O)c3)nc(N3CCOCC3)c2c1C | 65% | 55.4% | 61.8% | 88.3% | 51.3% | 51.1% | 16.9% | 60.5% | 15.5% | 59.6%
22 | CCNC(=O)Oc1ccc(/C(=C(\C)c2ccc(Cl)cc2)c2ccc(OCCN(CC)CC)cc2)cc1 | -26.8% (active) | -11.4% (active) | 64.8% | 85.9% | 40.5% | 61.5% | 49.2% | 53.9% | 47.1% | 57.3%
23 | C=C1C(=O)O[C@H]2[C@H]1CC/C(COC(=O)NCc1ccc(OC)c(OC)c1)=C\CC[C@@]1(C)O[C@@H]21 | 6.13% (active) | 25.1% | 47.9% | 85.1% | 42.3% | 101% | 61% | 19.9% | 86.2% | 
24 | CC1C(/C=N/Nc2ccccc2)C(C#N)(C#N)C1(C#N)C#N (stereo not given) | 46.6% | 82% | 85.6% | 87.3% | 76.1% | 95.7% | 56.3% | 86.2% | 87.2% | 
25 | COc1ccc(Nc2cc(C)nc(N3CCN(c4ccnc5cc(Cl)ccc45)CC3)n2)cc1 | -4.15% (active) | 16.2% | 53.6% | 73.4% | 36.6% | 51% | -11% (active) | 6.63% (active) | 71.1% | 
26 | Cc1nn(-c2ccc(F)cc2)c2ncnc(Oc3ccc(NC(=O)Nc4ccc(Cl)c(C(F)(F)F)c4)cc3)c12 | 110% | 98.7% | 96.5% | 99.3% | 110% | 92.6% | 102% | 114% | 91% | 98.5%
27 | COc1cc(/C=C/C(=O)c2cccnc2Nc2ccc(F)cc2)cc(OC)c1OC | 2.85% (active) | 1.24% (active) | 1.62% (active) | 35.8% | 61.6% | 42% | 91.7% | 16.1% | 24.9% | 
28 | COc1ccc(C2CC(c3ccc(Cl)cc3)=NN2/C=C2\SC(=S)N(NC(=O)Cc3ccccc3Nc3c(Cl)cccc3Cl)C2=O)cc1 (stereo not given) | 16.8% | 71.9% | 23.3% | 86.3% | 74.7% | 77.9% | 38.9% | 84.4% | 75.6% | 
